# Experimental data: PubChem BioAssay (Tox21)
# Results filed as inconclusive are left out. Calls of active or inactive are those of the source. Calls come from the whole dose curve; as a rule, active = well fitted cell-killing curve with a large enough effect in the repeat runs; inconclusive = weak or mixed curves; inactive = flat fitted curve, though single readings scatter.
# Assay: qHTS assay to identify small molecule antagonists of the TGF-beta/Smad signaling pathway - cell viability counter screen (AID 1346824); note: nearly all actives have a fitted effect of over 50% in size
# Details: SBE-bla HEK293T viability, CellTiter-Glo luminescence; series mostly up to 76.8 µM; viability change, negative = cytotoxic: at the top concentration
# Description: U.S. Tox21 Program National Center for Advancing Translational Sciences [NCATS] NIH Chemical Genomics Center [NCGC] U.S. Environmental Protection Agency [EPA] National Institutes of Environmental Health Sciences [NIEHS] National Toxicology Program [NTP] U.S. Food and Drug Administration [FDA] Tox21 Assay Overview: Transforming growth factor beta (TGF-beta) superfamily consists of a large number of structurally related dimeric proteins that act as hormones or local mediators in regulating a wide range of biological functions. This superfamily includes TGF-betas themselves, the bone morphogenetic proteins (BMPs) and the activins. These ligands induce oligomerization of serine/threonine receptor kinases and phosphorylate the cytoplasmic signaling molecules of Smad protein family. CellSensor SBE-bla HEK 293T cell line (Life Technologies, Carlsbad, CA), responsive to TGF-beta was used to screen Tox21 10K compound library for identification of agonists/antagonists of the Smad signaling pathway. This cell line contains a beta-lactamase reporter gene under control of the Smad binding element (SBE) stably integrated into HEK 293T cells. Also cytotoxicity of the compounds was tested in parallel by measuring the cell viability using CellTiter-Glo assay system in the same wells.
# Tox21 Assay Protocol Summary: SBE-bla HEK 293T cells were dispensed at 4,000/well in 5 uL of assay medium into black wall/clear-bottom 1536-well plates using a Multidrop Combi (ThermoFisher Scientific, Waltham, MA) dispenser. After the assay plates were incubated at 37 C and 5% CO2 for an overnight, 23 nL of compounds dissolved in DMSO, positive controls or DMSO only was transferred to the assay plate by a Pintool station (Kalypsys, San Diego, CA). Compound transfer was followed by the addition of 1 uL of 0.25 ng/mL TGF-beta1 or assay buffer using two separate tips of Flying Reagent Dispenser (FRD, Aurora Discovery, San Diego, CA). The assay plates were incubated at 37 C and 5% CO2 for 5 hr. One uL of LiveBLAzer B/G FRET substrate (Life Technologies) was added using a Flying Reagent Dispenser (FRD, Aurora Discovery, San Diego, CA) and the plates were incubated at room temperature for 2 hr. Fluorescence intensity (405 nm excitation, 460 nm and 530 nm emissions) was measured using an Envision plate reader (PerkinElmer, Shelton, CT). For cytotoxicity read, 4 uL of CellTiter-Glo reagent (Promega Corporation, Madison, WI) was added to each well of the assay plates using FRD. After 30 min incubation at room temperature, the luminescence intensity was measured using ViewLux plate reader (PerkinElmer).
# % is set by controls: 0 for no effect and ±100 for the full control effect.
row,SMILES,"viability change, negative = cytotoxic"
1,CC(=O)Oc1ccc(C(C)=O)cc1,-16.2% (inactive)
2,CCc1ccc(CC)cc1,9.53% (inactive)
3,O=C1Nc2ccccc2C1=O,7.95% (inactive)
4,O=c1[nH]c(=O)c2cn[nH]c2[nH]1,-0.0647% (inactive)
5,C[C@@H]1NC(=O)[C@@H](N)CNC(=O)[C@H](C2CCNC(N)=N2)NC(=O)/C(=C/NC(N)=O)NC(=O)[C@H](CNC(=O)C[C@@H](N)CCCN)NC1=O (stereo not given in full),13.5% [at 0.29 µM] (inactive)
6,C[C@@H]1CC[C@@]2(OC1)O[C@H]1C[C@H]3[C@@H]4CC[C@H]5C[C@@H](O)CC[C@]5(C)[C@H]4CC(=O)[C@]3(C)[C@H]1[C@@H]2C,-1.38% [at 6.97 µM] (inactive)
7,CCCCC(O)/C=C(C)/C=C/C=C/C(=O)N1CCCC1=O (stereo not given),5.84% [at 35.3 µM] (inactive)
8,COc1cc(C(=O)NC2CCCNC2)cc(OC)c1OC (stereo not given),-0.022% [at 35.3 µM] (inactive)
9,CC(=O)SC[C@@H](C)C(=O)N1CCC[C@H]1C(=O)N[C@@H](Cc1ccccc1)C(=O)O,-4.22% [at 35.3 µM] (inactive)
10,COCc1nnc(-c2ccc[n+]([O-])c2)n1-c1c(Cl)c(Cl)cc2[nH]c(=O)c(=O)[nH]c12,0.679% (inactive)
11,NC[C@H]1O[C@H](O[C@H]2[C@H](O)[C@@H](O[C@H]3O[C@H](CO)[C@@H](O)[C@H](N)[C@H]3O)[C@H](N)C[C@@H]2N)[C@H](N)[C@@H](O)[C@@H]1O,6.71% [at 15.8 µM] (inactive)
12,CC(=O)OCC(=O)[C@@]1(O)CC[C@H]2[C@@H]3CCC4=CC(=O)C=C[C@]4(C)[C@H]3[C@@H](O)C[C@@]21C,-2.7% [at 35.3 µM] (inactive)
13,CC(CC(=O)Cl)CC(C)(C)C (stereo not given),4.64% (inactive)
14,CCCCCCCCCCCCCCBr,4.91% (inactive)
15,c1cc2ccc3ccc4ccc5cccc6c(c1)c2c3c4c56,5.15% [at 2.72 µM] (inactive)
16,CCCC(=O)CC,5.77% (inactive)
17,O=C(O)Cc1c(Cl)ccc(Cl)c1Cl,2.6% (inactive)
18,O=CN1CCCCC1,2.57% (inactive)
19,CCCCCCCCCCCC(C)=O,6.67% (inactive)
20,O=C(O)/C=C(\CC(=O)O)C(=O)O,4.58% [at 35.3 µM] (inactive)

row,SMILES,"viability change, negative = cytotoxic"
1,CC(C)C(=O)Nc1cccc(C2CN3CCSC3=N2)c1 (stereo not given),8.64% [at 35.3 µM] (inactive)
2,COC(=O)c1ccccc1Cl,-25% (inactive)
3,O=Cc1ccc(C(=O)O)cc1,-4.29% (inactive)
4,COC(=O)c1cc(Cl)c(NC(C)=O)cc1OC,-6.54% [at 35.3 µM] (inactive)
5,C=CC(=O)OCC[N+](C)(C)C,2.25% (inactive)
6,O=C(OOC(=O)c1ccccc1)c1ccccc1,1.08% [at 35.3 µM] (inactive)
7,CCC(C)(C)C,5.9% (inactive)
8,NC(=O)CC[C@@H](N)C(=O)O,3.83% [at 35.3 µM] (inactive)
9,CN(C)CCc1c[nH]c2ccc(C[C@H]3COC(=O)N3)cc12,-0.69% [at 35.3 µM] (inactive)
10,CCCC(=O)OC,7.54% (inactive)
11,CCN(CC)CC,19.4% (inactive)
12,CCNC(=O)C(C)OC(=O)Nc1ccccc1 (stereo not given),-8.66% (inactive)
13,Cc1nnc(C(=O)NC(C)(C)c2nc(C(=O)NCc3ccc(F)cc3)c(O)c(=O)n2C)o1,8.47% [at 35.3 µM] (inactive)
14,CCOC(=O)[C@H](CCc1ccccc1)N[C@H]1CS[C@H](c2cccs2)CN(CC(=O)O)C1=O,-12.5% [at 35.3 µM] (inactive)
15,O=C(O)CCC(=O)Nc1ccc(S(=O)(=O)Nc2nccs2)cc1,6.41% [at 35.3 µM] (inactive)
16,CNC(=O)c1c(I)c(NC(C)=O)c(I)c(C(=O)O)c1I,3.01% [at 35.3 µM] (inactive)
17,CCCCCCCCCCCCCC(=O)OCC,1.81% (inactive)
18,CCCCc1ccc(Cl)cc1,14.2% (inactive)
19,CC1(C)S[C@@H]2[C@H](NC(=O)Cc3ccccc3)C(=O)N2[C@H]1C(=O)O (tested in a mixture with another compound),-1.49% [at 35.3 µM] (inactive)
20,CCCCS,12.1% (inactive)
